Source: PubChem BioAssay (NCATS)
Results filed as inconclusive are left out. Calls of active or inactive are those of the source. The call rests on the fitted dose curve; in most records, active means well fitted cell-killing curve with a large enough effect; inconclusive means small, poorly fitted or top-dose-only effect, or effect the other way; inactive means flat fitted curve, though single readings scatter.

Tests used:
Assay in all cases: Primary qHTS to identify gynecologic anti-cancer compounds using libraries of approved drugs and bioactive compounds (AID 1345084); further: nearly all actives have a fitted effect of over 55% in size
C33A = conditions: Gynecologic cancer cell panel viability, ATPlite luminescence, 48 h; series mostly up to 57.5 µM
Outline: (§1)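 Five-concentration response, 48 h; readout is ATP-driven luciferase luminescence.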

CASKI = conditions: Gynecologic cancer cell panel viability, ATPlite luminescence, 48 h; series mostly up to 57.5 µM
Outline: as §1

Es-2 = conditions: Gynecologic cancer cell panel viability, ATPlite luminescence, 48 h; series mostly up to 57.5 µM
Outline: as §1

HeLa = conditions: Gynecologic cancer cell panel viability, ATPlite luminescence, 48 h; series mostly up to 57.5 µM
Outline: as §1

JEG-3 = conditions: Gynecologic cancer cell panel viability, ATPlite luminescence, 48 h; series mostly up to 57.5 µM
Outline: as §1

SKOV3 = conditions: Gynecologic cancer cell panel viability, ATPlite luminescence, 48 h; series mostly up to 57.5 µM
Outline: as §1

Tov-21-G = conditions: Gynecologic cancer cell panel viability, ATPlite luminescence, 48 h; series mostly up to 57.5 µM
Outline: as §1

Tov112D = conditions: Gynecologic cancer cell panel viability, ATPlite luminescence, 48 h; series mostly up to 57.5 µM
Outline: as §1

Hek293T = conditions: Gynecologic cancer cell panel viability, ATPlite luminescence, 48 h, control line for the selectivity index; series mostly up to 57.5 µM
Outline: as §1

PA-1 = conditions: Gynecologic cancer cell panel viability, ATPlite luminescence, 48 h; series mostly up to 57.5 µM
Outline: as §1

OV90 = conditions: Gynecologic cancer cell panel viability, ATPlite luminescence, 48 h; series mostly up to 57.5 µM
Outline: as §1

Measured: Potency
Potency means the concentration at half of the fitted maximal effect.

COc1ccc(N(C(=O)Nc2c(C)cccc2C)c2cc(Nc3ccc(N4CCN(C)CC4)cc3)ncn2)c(OC)c1
active: SKOV3 25.1 µM | Tov-21-G 12.6 µM
not listed: Hek293T | PA-1 | OV90
inactive: all other assays above

O=C(OC1CN2CCC1CC2)N1CCc2ccccc2C1c1ccccc1 (configuration not stated)
not listed: OV90
inactive: all other assays above

C=C1CCC2[C@](C)(CCC[C@@]2(C)C=O)[C@H]1CC/C(C)=C/CO (some centres not stated)
not listed: PA-1
inactive: all other assays above

O=C(NC1(c2ccccc2)CC1)c1c(CN2CCC(N3CCCCC3)CC2)c(-c2cccc(C(F)(F)F)c2)nc2cc(Br)ccc12
active: OV90 17.8 µM
not listed: Hek293T | PA-1
inactive: all other assays above

CC(=O)NCc1cccc(OC[C@@H](O)CNCCc2ccc(NS(=O)(=O)c3ccccc3)cc2)c1
not listed: SKOV3 | OV90
inactive: all other assays above

N#Cc1cc(-c2ccnc(Nc3ccc(N4CCOCC4)cc3)n2)ccc1OC1CCOCC1
not listed: SKOV3 | PA-1
inactive: all other assays above

CN(CC1COCCO1)S(=O)(=O)Nc1ccc2ccc3ncc(-c4cnn(C)c4)cc3c(=O)c2c1 (configuration not stated)
active: HeLa 14.1 µM | SKOV3 15.8 µM
not listed: Tov-21-G | Tov112D | PA-1
inactive: all other assays above

N#Cc1ccc2ncnc(NCCc3ccccc3)c2c1
not listed: Hek293T
inactive: all other assays above

Cc1cc(C(=O)Cn2cc(C#N)ccc2=O)c(C)n1Cc1ccccc1
not listed: Hek293T
inactive: all other assays above

COc1cc(N2CCOCC2)ccc1NC(=O)c1csc(-c2cccnc2)n1
not listed: SKOV3 | Tov-21-G | PA-1 | OV90
inactive: all other assays above

C/C=C\NC(=O)C1NC(=O)C(CC(N)=O)NC(=O)C(NC(=O)C(=O)C(C)CC)Cc2ccc(O)c(c2)-c2cccc3c2NC(=O)C3(O)C1O (configuration not stated)
active: Tov-21-G 4.47 µM
not listed: PA-1
inactive: all other assays above

CCOc1cc(C(C)(C)C)ccc1C1=NC(C)(c2ccc(Cl)cc2)C(C)(c2ccc(Cl)cc2)N1C(=O)N1CCN(CCCS(C)(=O)=O)CC1 (configuration not stated)
active: PA-1 6.31 µM | Tov-21-G 15.8 µM
not listed: CASKI | Tov112D
inactive: all other assays above

C=C1C(=O)O[C@@H]2[C@H]1CC[C@H](C)C(CCC(=O)O)C2(C)O (some centres not stated)
inactive: C33A | CASKI | HeLa | SKOV3 | Tov112D

CC1CCCC[C@H]2C(=O)C=C[C@H](O)[C@@H]2CC(=O)O1 (some centres not stated)
active: C33A 20 µM | Es-2 10 µM | Hek293T 15.8 µM | PA-1 10 µM | SKOV3 3.55 µM | Tov112D 14.1 µM
inactive: CASKI

C#CC(=O)N(c1ccc(OC)cc1OC)C(C(=O)NCC(=O)OCC)c1cccs1 (configuration not stated)
active: C33A 5.01 µM | CASKI 22.4 µM | Es-2 1.41 µM | JEG-3 15.8 µM | PA-1 1.58 µM | SKOV3 3.16 µM | Tov-21-G 0.398 µM | Tov112D 6.31 µM

CC1CCC/C=C/C(=O)c2c(O)cc(O)cc2CC(=O)O1 (configuration not stated)
inactive: CASKI
active: C33A 11.2 µM | Hek293T 14.1 µM | JEG-3 14.1 µM | PA-1 5.62 µM | SKOV3 22.4 µM

CC(=O)N1CCN(CCOc2ccc(C3CCN(C4=Nn5c(nnc5C(F)(F)F)CC4)CC3)cc2)CC1
not listed: HeLa | SKOV3 | Hek293T | PA-1
inactive: all other assays above
